According to PubChem BioAssay (EPA / NIEHS):
“And” between values parts separate entries of the source, which are not always exact repeats. Equal values may be shown once. A structure can be active in one record and inactive in another. The source made the active and inactive calls. The calls were made as follows: active = hit-call score of the fitted dose curve at least 0.9, where 1 is the maximum; inactive = score below 0.9.

Experiments:
[1] = read-out: Interferon-gamma inducible Protein 10 (IP10), CXCL10 (gene 3627); experiment: BSK_hDFCGF_IP10: BioMAP Diversity Plus: hDFCGF Assay for Interferon-gamma inducible Protein 10 (IP10) Biomarker Activity (AID 2283053); conditions: primary human foreskin fibroblasts; actives raise or lower the signal
Summary of the method: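 Primary human foreskin fibroblasts exposed to chemicals for 24 h. IP-10 measured by ELISA; changes fitted bidirectionally against DMSO baseline.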

[2] = read-out: Urokinase-type plasminogen activator receptor (uPAR), PLAUR (gene 5329); experiment: BSK_CASM3C_uPAR: BioMAP Diversity Plus: CASM3C Assay for Urokinase-type plasminogen activator receptor (uPAR) Biomarker Activity (AID 2283054); conditions: primary human coronary artery smooth muscle cells; actives raise or lower the signal;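 also: cell-surface uPAR protein level quantified by ELISA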
[3] = read-out: Vascular cell adhesion molecule 1 (VCAM1), VCAM1 (gene 7412); experiment: BSK_CASM3C_VCAM1: BioMAP Diversity Plus: CASM3C Assay for Vascular cell adhesion molecule 1 (VCAM1) Biomarker Activity (AID 2283055); conditions: primary human coronary artery smooth muscle cells; actives raise or lower the signal;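 also: VCAM-1 protein level quantified by ELISA on the cells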
[4] = read-out: Collagen III, COL3A1 (gene 1281); experiment: BSK_hDFCGF_CollagenIII: BioMAP Diversity Plus: hDFCGF Assay for Collagen III Biomarker Activity (AID 2283056); conditions: primary human foreskin fibroblasts; actives raise or lower the signal
Summary of the method: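 Cells: human foreskin fibroblasts, primary. Dosing followed by 24 h incubation, then ELISA for collagen III. Both increases and decreases scored relative to DMSO.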

[5] = read-out: Epidermal growth factor receptor (EGFR), EGFR (gene 1956); experiment: BSK_hDFCGF_EGFR: BioMAP Diversity Plus: hDFCGF Assay for Epidermal growth factor receptor (EGFR) Biomarker Activity (AID 2283057); conditions: primary human foreskin fibroblasts; actives raise or lower the signal
Summary of the method: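 Primary human foreskin fibroblasts (hDFCGF system), sampled 24 h after dosing; EGFR quantified by ELISA. Bidirectional fit relative to DMSO baseline; SRB total-protein staining in parallel cultures for cytotoxicity.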

[6] = read-out: Interleukin-8 (IL8), CXCL8 (gene 3576); experiment: BSK_hDFCGF_IL8: BioMAP Diversity Plus: hDFCGF Assay for Interleukin-8 (IL8) Biomarker Activity (AID 2283058); conditions: primary human foreskin fibroblasts; actives raise or lower the signal
Summary of the method: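 IL-8 levels from compound-treated primary human fibroblasts were read by ELISA at 24 h, with DMSO serving as baseline for bidirectional fitting.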

[7] = BSK_hDFCGF_Proliferation: Cell Proliferation Assessment in the BioMAP Diversity Plus: hDFCGF Assay (AID 2283059); conditions: primary human foreskin fibroblasts;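 also: curves fitted for both rise and fall of signal versus DMSO baseline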
Summary of the method: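 Total protein read at 560 nm after 0.1% SRB staining of TCA-fixed human skin fibroblasts, […]. Activity is fitted in both directions relative to DMSO as baseline.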

[8] = read-out: Macrophage colony-stimulating factor (MCSF), CSF1 (gene 1435); experiment: BSK_hDFCGF_MCSF: BioMAP Diversity Plus: hDFCGF Assay for Macrophage colony-stimulating factor (MCSF) Biomarker Activity (AID 2283060); conditions: primary human foreskin fibroblasts; actives raise or lower the signal
Summary of the method: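 M-CSF levels, determined by ELISA, are taken at 24 h after dosing human skin fibroblasts. Responses in either direction are fitted with DMSO serving as the baseline.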

[9] = BSK_hDFCGF_SRB: Viability Assessment in the BioMAP Diversity Plus: hDFCGF Assay (AID 2283061); conditions: primary human foreskin fibroblasts;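 also: cells exposed to compound for 24 h before the read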
Summary of the method: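 Cells were dosed with test chemical, cultured 24 h, fixed with 10% TCA, then stained with 0.1% SRB and read at 560 nm. The fibroblasts were human foreskin primary cells, and DMSO served as baseline.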

[10] = read-out: TIMP metallopeptidase inhibitor 1 (TIMP1), TIMP1 (gene 7076); experiment: BSK_hDFCGF_TIMP1: BioMAP Diversity Plus: hDFCGF Assay for TIMP metallopeptidase inhibitor 1 (TIMP1) Biomarker Activity (AID 2283062); conditions: primary human foreskin fibroblasts; actives raise or lower the signal
Summary of the method: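 Fibroblasts from human foreskin are treated with test chemical and harvested at 24 h. TIMP-1 is quantified by ELISA, and gain or loss of signal is scored against DMSO.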

Row | SMILES | AC50 [1] | outcome [2] | outcome [3] | outcome [4] | outcome [5] | outcome [6] | AC50 [7] | AC50 [8] | outcome [9] | outcome [10] | AC50 [4] | AC50 [6] | AC50 [9] | AC50 [10] | outcome [1] | outcome [7] | outcome [8] | AC50 [2] | AC50 [3]
1 | NC(=O)N(O)[C@@H]1C=C[C@H](Oc2cccc(Oc3ccc(F)cc3)c2)C1 | 20 µM (active) | inactive | inactive | inactive | inactive | inactive | 13.3 µM (active) | 3.97 µM (active) | inactive | inactive | – | – | – | – | – | – | – | – | –
2 | CCCCCCCCCCCCN1CCCC1=O | 30.9 µM (active) | inactive | inactive | – | inactive | – | 14.6 µM (active) | 31 µM (active) | – | – | 14.4 µM (active) | 34.6 µM (active) | 34 µM (active) | 32.7 µM (active) | – | – | – | – | –
3 | CC(O)CO (stereo not given) | – | inactive | inactive | inactive | inactive | inactive | – | – | inactive | inactive | – | – | – | – | inactive | inactive | inactive | – | –
4 | O=C(OCCOCCOC(=O)c1ccccc1)c1ccccc1 | – | inactive | inactive | inactive | inactive | inactive | – | – | inactive | inactive | – | – | – | – | inactive | inactive | inactive | – | –
5 | Oc1cccc(O)c1 | – | inactive | inactive | inactive | inactive | inactive | – | – | inactive | inactive | – | – | – | – | inactive | inactive | inactive | – | –
6 | CCCCCCC(=O)O | – | inactive | inactive | inactive | inactive | inactive | – | – | inactive | inactive | – | – | – | – | inactive | inactive | inactive | – | –
7 | CC(C)CCCCCCOC(=O)CCCCC(=O)OCCCCCCC(C)C | – | inactive | inactive | inactive | inactive | inactive | – | – | inactive | inactive | – | – | – | – | inactive | inactive | inactive | – | –
8 | NCC(F)(F)C(F)(F)C(F)(F)C(F)(F)C(F)(F)C(F)(F)C(F)(F)F | – | inactive | inactive | inactive | inactive | inactive | – | – | inactive | inactive | – | – | – | – | inactive | inactive | inactive | – | –
9 | COc1ccc([N+](=O)[O-])cc1N | – | inactive | inactive | inactive | inactive | inactive | – | – | inactive | inactive | – | – | – | – | inactive | inactive | inactive | – | –
10 | CC[C@H](C)[C@@H](C(=O)O)n1sc2ccccc2c1=O | – | inactive | inactive | inactive | inactive | inactive | – | – | inactive | inactive | – | – | – | – | inactive | inactive | inactive | – | –
11 | OCCC(F)(F)C(F)(F)C(F)(F)C(F)(F)C(F)(F)C(F)(F)F | 52.6 µM (active) | inactive | inactive | inactive | inactive | inactive | 48.3 µM (active) and 47.4 µM (active) | 54.2 µM (active) | inactive | inactive | 46.3 µM (active) | 46.4 µM (active) and 57.9 µM (active) | 51.3 µM (active) and 46.8 µM (active) | 53.1 µM (active) and 47.1 µM (active) | inactive | inactive | inactive | – | –
12 | NC(=O)N1C(=O)C(C(=O)c2cc(Cl)cs2)c2cc(F)c(Cl)cc21 (stereo not given) | 5.92 µM (active) | – | – | – | inactive | – | 1.54 µM (active) | 2.1 µM (active) | – | – | 4.54 µM (active) | 16.6 µM (active) | 5.47 µM (active) | 5.17 µM (active) | – | – | – | 27.3 µM (active) | 5.41 µM (active)
13 | OCCC(F)(F)C(F)(F)C(F)(F)C(F)(F)C(F)(F)C(F)(F)C(F)(F)C(F)(F)F | 14.6 µM (active) and 11.2 µM (active) | inactive | – | inactive | inactive | inactive | 11.4 µM (active) and 5.06 µM (active) | 13.8 µM (active) and 12.1 µM (active) | inactive | inactive | 18.3 µM (active) and 11.9 µM (active) | 19.2 µM (active) and 17.4 µM (active) | 13.8 µM (active) and 15.5 µM (active) | 16.3 µM (active) and 14.6 µM (active) | inactive | inactive | inactive | 42.3 µM (active) and 43.7 µM (active) | 12.3 µM (active) and 23.2 µM (active) and 11.5 µM (active)
14 | OC1CCC(C2CCCCC2)CC1 (stereo not given) | – | inactive | inactive | inactive | inactive | inactive | – | – | inactive | inactive | – | – | – | – | inactive | inactive | inactive | – | –
15 | O=C(O)c1ccccc1C(c1ccc(O)cc1)c1ccc(O)cc1 | – | inactive | inactive | inactive | inactive | inactive | – | – | inactive | inactive | – | – | – | – | inactive | inactive | inactive | – | –
